# Paper PMC5515408, “Sequence-specific DNA binding by MYC/MAX to low-affinity non-E-box motifs”
# In all, about 4,500 sequences were measured (“log2 normalized fluorescence”: median about -0.34, highest 2% from about 3.3 on). This excerpt belongs to a sample that is enriched for the highest values.
# Biological target: MAX:MAX (p21) (human, UniProt P61244-2 1-151)
# Experiment: protein-binding microarray (anti-MAX antibody); PBM: 15 mM Tris-HCl pH 7.5, 100 mM KCl, 0.075% NP40, 7.5 mM beta-mercaptoethanol, 375 ng/ul BSA, 8 ng/ul poly(dA-dT):(dA-dT), 550 ng complex, 60 min, room tempe; high values mean tight binding
# Conditions: protein: recombinant; tags: 6xHis; chain copies: 2; label: 3' end of printed strand (linker) attached to glass slide; dsDNA, one strand shown
# Outline: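 For each of ~5000 unique double-stranded 12-nt sequences, spotted in triplicate on a custom Agilent glass array, binding of His-tagged human MYC:MAX or MAX:MAX dimers is reported as log2 normalized fluorescence. The dimers (550 ng, E. coli-expressed) were incubated for 60 min at room temperature in Tris-KCl buffer, pH 7.5, with NP40, BSA and poly(dA-dT) competitor. Detection used anti-MAX and secondary antibodies with a 543 nm scan.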
# MAX:MAX (p21), sequence (P61244 other isoform, or with tags, fused parts or gaps): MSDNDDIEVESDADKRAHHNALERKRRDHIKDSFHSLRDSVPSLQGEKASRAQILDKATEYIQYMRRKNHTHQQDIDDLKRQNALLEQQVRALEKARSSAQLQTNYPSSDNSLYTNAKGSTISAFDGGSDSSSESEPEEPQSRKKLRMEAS
row,Sequence,binding signal
1,CCGGCTGATGTTTTGTATTAATAGCTAAGATTACTATATCGACG,-0.281 log2 normalized fluorescence
2,CCGGCTGATTGGATGTATTAATAGCTAAGATTACTATATCGACG,-0.659 log2 normalized fluorescence
3,CCGGCTGAAGCGGTGTATTAATAGCTAAGATTACTATATCGACG,-0.554 log2 normalized fluorescence
4,CCGGCTGACACGGGTTTTTAATAGCTAAGATTACTATATCGACG,2.09 log2 normalized fluorescence
5,CCGGCGGACACGTGCTATTAATAGCTAAGATTACTATATCGACG,3.15 log2 normalized fluorescence
6,CCGGCTCACACGCGGTTTTAATAGCTAAGATTACTATATCGACG,3.17 log2 normalized fluorescence
7,CCGGCTAGCACGTGTTTTTAATAGCTAAGATTACTATATCGACG,3.52 log2 normalized fluorescence
8,CCGGCTGCCACGTGCGATTAATAGCTAAGATTACTATATCGACG,3.47 log2 normalized fluorescence
9,CCGGCTTACATGTGGAATTAATAGCTAAGATTACTATATCGACG,3.25 log2 normalized fluorescence
10,CCGGCTGACACGTGGCTTTAATAGCTAAGATTACTATATCGACG,3.04 log2 normalized fluorescence
11,CCGGCTGATGCCCTGTATTAATAGCTAAGATTACTATATCGACG,-0.309 log2 normalized fluorescence
12,CCGGCTGACCTGTGGTATTAATAGCTAAGATTACTATATCGACG,0.594 log2 normalized fluorescence
13,CCGGCTGACGGACGGTATTAATAGCTAAGATTACTATATCGACG,-0.374 log2 normalized fluorescence
14,CCGGCTGATGAACAGTATTAATAGCTAAGATTACTATATCGACG,-0.468 log2 normalized fluorescence
15,CCGGCTGACACGGTATATTAATAGCTAAGATTACTATATCGACG,1.17 log2 normalized fluorescence
16,CCGGCTGACACGTGACTTTAATAGCTAAGATTACTATATCGACG,3.21 log2 normalized fluorescence
17,CCGGCTGCCGCGTGGTATTAATAGCTAAGATTACTATATCGACG,3.21 log2 normalized fluorescence
18,CCGGCCGACCCGTGGTTTTAATAGCTAAGATTACTATATCGACG,2.34 log2 normalized fluorescence
19,CCGGCTGAGGCGGCGTATTAATAGCTAAGATTACTATATCGACG,-0.641 log2 normalized fluorescence

row,Sequence,binding signal
1,CCGGCTACTACGTGGTATTAATAGCTAAGATTACTATATCGACG,1.83 log2 normalized fluorescence
2,CCGGCTGACACGTGCGGTTAATAGCTAAGATTACTATATCGACG,3.31 log2 normalized fluorescence
3,CCGGCTGAACCCTGGTATTAATAGCTAAGATTACTATATCGACG,-0.595 log2 normalized fluorescence
4,CCGGCTGAGCACAAGTATTAATAGCTAAGATTACTATATCGACG,0.993 log2 normalized fluorescence
5,CCGGCTGATGCCGCGTATTAATAGCTAAGATTACTATATCGACG,0.00246 log2 normalized fluorescence
6,CCGGCTTACACGTGGTCTTAATAGCTAAGATTACTATATCGACG,3.19 log2 normalized fluorescence
7,CCGGCTGACACGTATCATTAATAGCTAAGATTACTATATCGACG,1.42 log2 normalized fluorescence
8,CCGGCTGACCGGTAGTATTAATAGCTAAGATTACTATATCGACG,-0.573 log2 normalized fluorescence
9,CCGGCTGACACGTTATATTAATAGCTAAGATTACTATATCGACG,2.87 log2 normalized fluorescence
10,CCGGCGAGCACGTGGTATTAATAGCTAAGATTACTATATCGACG,3 log2 normalized fluorescence
11,CCGGCTGAAAGATGGTATTAATAGCTAAGATTACTATATCGACG,-0.31 log2 normalized fluorescence
12,CCGGCGTACACGTGGTATTAATAGCTAAGATTACTATATCGACG,3.3 log2 normalized fluorescence
13,CCGGCTGGCACGTGCTATTAATAGCTAAGATTACTATATCGACG,3.25 log2 normalized fluorescence
14,CCGGCTGAGGCGGTGTATTAATAGCTAAGATTACTATATCGACG,-0.63 log2 normalized fluorescence
15,CCGGCGACCACGTGGTATTAATAGCTAAGATTACTATATCGACG,3.3 log2 normalized fluorescence
16,CCGGCTGATGCAGCGTATTAATAGCTAAGATTACTATATCGACG,-0.0989 log2 normalized fluorescence
17,CCGGCTGACACACGGTCTTAATAGCTAAGATTACTATATCGACG,1.84 log2 normalized fluorescence
18,CCGGCTGACCTGATGTATTAATAGCTAAGATTACTATATCGACG,0.381 log2 normalized fluorescence
19,CCGGCTGACACGTGCTTTTAATAGCTAAGATTACTATATCGACG,3.34 log2 normalized fluorescence

row,Sequence,binding signal
1,CCGGCTAAGACGTGGTATTAATAGCTAAGATTACTATATCGACG,1.75 log2 normalized fluorescence
2,CCGGCTGAGTTACGGTATTAATAGCTAAGATTACTATATCGACG,-0.516 log2 normalized fluorescence
3,CCGGCTAACACGTGGTATTAATAGCTAAGATTACTATATCGACG,3.45 log2 normalized fluorescence
4,CCGGCTGATCGCACGTATTAATAGCTAAGATTACTATATCGACG,0.308 log2 normalized fluorescence
5,CCGGCTGAAGGCGCGTATTAATAGCTAAGATTACTATATCGACG,-0.33 log2 normalized fluorescence
6,CCGGCTGAGCATCTGTATTAATAGCTAAGATTACTATATCGACG,0.186 log2 normalized fluorescence
7,CCGGCTGACACGTTGGATTAATAGCTAAGATTACTATATCGACG,3.03 log2 normalized fluorescence
8,CCGGCTGACTGTACGTATTAATAGCTAAGATTACTATATCGACG,-0.112 log2 normalized fluorescence
9,CCGGCAAACACGTGGTATTAATAGCTAAGATTACTATATCGACG,3.01 log2 normalized fluorescence
10,CCGGCAGACACGTGTTATTAATAGCTAAGATTACTATATCGACG,3.42 log2 normalized fluorescence
11,CCGGCTGAGACGCCGTATTAATAGCTAAGATTACTATATCGACG,-0.749 log2 normalized fluorescence
12,CCGGCTAGCACGTGGTATTAATAGCTAAGATTACTATATCGACG,3.44 log2 normalized fluorescence
13,CCGGCTGACACGTGGGATTAATAGCTAAGATTACTATATCGACG,3.16 log2 normalized fluorescence
14,CCGGCTGAACGTACGTATTAATAGCTAAGATTACTATATCGACG,-0.307 log2 normalized fluorescence
15,CCGGCTGACACGTGACATTAATAGCTAAGATTACTATATCGACG,3.44 log2 normalized fluorescence
16,CCGGCTGAGTGGATGTATTAATAGCTAAGATTACTATATCGACG,0.0423 log2 normalized fluorescence
17,CCGGCTGATACCTGGTGTTAATAGCTAAGATTACTATATCGACG,-0.298 log2 normalized fluorescence
18,CCGGCTGACACGTGGCCTTAATAGCTAAGATTACTATATCGACG,3.37 log2 normalized fluorescence
19,CCGGCCTGCACGTGGTATTAATAGCTAAGATTACTATATCGACG,3.26 log2 normalized fluorescence
